Experimental data reported in the OligoGym collection.

These sequences were tested against TMCO6 (assay: pooled miR-30 sensor sort-seq; sequence = guide strand). Conditions: shRNA.
Also: reference of the scale not given here.

Sequence	sensor-assay potency score (higher = more potent)
AACACGCTCATCTCTGAGCTGC	-0.789
TGCAACATTGCACAGAACTGTG	-0.739
TTGTAGCATGTGCTGAGGGAGA	-1.18
ATACACACGATCCTGGAGCTGG	-0.0753
TTCCTCAGCCTGTAGAAGCTGG	-0.621

Each sequence was assayed against TMED3 in the same assay as above. Conditions: shRNA.

Sequence	sensor-assay potency score (higher = more potent)
ATCGTCTCGCCAACAGACCAGT	-1.25
TTGTCCGGCAGCTCGAAGGTGA	-0.973
TTGAAAGTCAAAGTAGACGGTC	-0.0324
TAGTTGTAAATGTCTTTTCAGC	-1.07
TACATAGCAGTCAACATCGTAG	-0.235
TAGCAGTCAACATCGTAGTGGC	-0.101
TACCACAGCAGCATCGTTCTGC	0.426
TTCAACAGTAGCACCTGACTGA	0.248
TTCGTTTCTCTGTAGATGGTGT	0.459
ATAGCAGTCAACATCGTAGTGG	-0.497
TATTAAGGTCTTCCGCTCGGGC	-0.618
TACTGCTTCTTCGTTTCTCTGT	-0.244
